Results taken from PubChem BioAssay (NCATS).
Inconclusive results are not listed. Values without a mark were called inactive. Calls of active or inactive are those of the source. Calls come from the whole dose curve; as a rule, active = well fitted cell-killing curve with a large enough effect; inconclusive = small, poorly fitted or top-dose-only effect; inactive = flat fitted curve, though single readings scatter.

experiment: Cell Viability - LYMP2-010 (AID 981); details: LYMP2-010 lymphoblastoid cell viability, qHTS; series mostly up to 92.2 µM; activity, negative = cytotoxicity: at the top concentration; note: nearly all actives have a fitted effect of over 55% in size
Excerpt: NIH Chemical Genomics Center [NCGC]
NIH Molecular Libraries Screening Centers Network [MLSCN]
National Institutes of Environmental Health Sciences [NIEHS]
National Toxicology Program [NTP]
We have developed a 1536-well cell-based assay for quantitative high throughput screening (qHTS) against a number of cell lines to determine in vitro cytotoxicity of small molecules. This particular assay uses a human lymphoblastoid cell line (LYMP2-010) purchased from Coriell Institute for Medical Research.
NCGC Assay Protocol Summary:
The CellTiter-Glo luminescent cell viability assay (Promega) is a homogeneous method to measure the number of viable cells in culture. The end point readout of this assay is based on quantitation of intracellular ATP, an indicator of metabolic activity, using the luciferase reaction. Luciferase catalyzes the oxidation of beetle Luciferin to oxyluciferin and light in the presence of ATP. The luminescent signal is proportional to amount of ATP present.
Using the CellTiter-Glo luminescent cell viability assay, the amount of cellular ATP was measured in the lymphoblastoid cell line with complete culture medium following compound treatment for 24 hours. The assay was performed in opaque white Kalypsys 1536-well plates. In the screen, tetraoctylammonium bromide was used as positive control. Library compounds were measured for their ability to cause acute toxicity in the cell line, as reflected by a decrease in intracellular ATP levels, in a concentration-dependent manner. […] AC50 values were determined from concentration-response data modeled with the standard Hill equation.
qHTS protocol for CellTiter Glo lymphoblastoid cellular assay
[Step] [Parameter] [Value] [Description]
1. Reagent; 5 uL; 2500 lymphoblastoid cells/well
2. Time; 5 hr; 37 C incubation
4. Controls; 23 nL; Tetraoctylammonium bromide 6.4pM to 92 uM
5. Time; 24 hr; 37 C incubation
6. Reagent; 5 uL; CellTiter Glo reagent
7. Time; 30 min; Room Temperature
8. Detection; Luminescence; Viewlux plate reader
Keywords: cell viability, cytotoxicity, lymphoblastoid cell line, luminescence, NTPHTS, NTPHTS_NCGC, NIEHS, DSSTox, MLSMR, MLSCN, NIH Roadmap, qHTS, NCGC
% is set by controls: 0 for no effect and ±100 for the full control effect; potency is the fitted concentration of half-maximal effect.

With COC(=O)c1ccccc1C(=O)OC as the compound, how does the “activity, negative = cytotoxicity” value read?
The value was -9.68%.

With Oc1ccccc1O as the compound, how does the Potency read?
The Potency was 20 µM (active).

For Oc1c(Cl)c(Cl)c(Cl)c(Cl)c1Cl, which “activity, negative = cytotoxicity” value is on record?
The value was -21.5%.

Which “activity, negative = cytotoxicity” value does the source give for CC(C)(c1ccc(OCC2CO2)cc1)c1ccc(OCC2CO2)cc1 (stereo not drawn) here?
Its value is -29.8%.

For Oc1ccccc1Cl, which “activity, negative = cytotoxicity” value is on record?
Its value is -3.46%.

Which “activity, negative = cytotoxicity” value does the source give for CC(=O)/C=C/c1ccccc1 here?
The value was -5.87%.

For O=Cc1ccccc1, which “activity, negative = cytotoxicity” value is on record?
The value was -7.3%.

Which “activity, negative = cytotoxicity” value does the source give for c1ccc(Nc2ccc3ccccc3c2)cc1 here?
The value was -14.7%.

For Cc1ccccc1O, which “activity, negative = cytotoxicity” value is on record?
The value was -8.64%.

With CC(C)COC(=O)c1ccccc1C(=O)OCC(C)C as the compound, how does the “activity, negative = cytotoxicity” value read?
Its value is -13.4%.

For CCOC(=O)c1ccccc1N, which “activity, negative = cytotoxicity” value is on record?
Its value is -7.45%.

With c1ccc2c(c1)-c1cccc3cccc-2c13 as the compound, how does the “activity, negative = cytotoxicity” value read?
The value was -0.444%.

Which “activity, negative = cytotoxicity” value does the source give for CCOc1cc(C=O)ccc1O here?
Its value is -6.35%.
